Only some compounds are listed: those with a hit (about 27% of all), similar ones and a draw of the others.
Cav3 T inh: human Cav3.2 channel inhibition, primary screen. 100,000 tested, 4% active. Cav3.2-expressing cells, Fluo-4 calcium fluorescence FDSS; stronger effect = lower value. B-score at 10 µM;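 active = single-dose well whose peak fluorescence ratio is a statistical outlier from its plate by either plate-standardised score or position-corrected B-score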
CYP2C19 inh: human CYP2C19 inhibition | P33261 | CYP2C19 Supersomes, luciferin-H EGE luminescence, 30 min | inhibition, % at 5 µM | 96,000 tested, 21% active | AID 778;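 active = CYP2C19 inhibition above a set limit at 5 µM in the primary screen, cut at about 50% in these data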
PTK2B oligo ant: blocks oligomerization of human Pyk2 in cells. Q14289. Q293 cells, Pyk2 FERM NanoBiT luminescence; stronger effect = lower value. z-score (the deposit names both 25 µM and 10 µM). 99,000 tested, 0.83% active;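 active = Z-score of -3 or lower, scaled per plate to the spread of control and sample wells; inactive = z-score above -3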;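 also: negative z-score means lost luminescence so less FERM oligomerization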
CYP2C9 activ: CYP2C9 (human) activation | P11712 | recombinant CYP2C9, luciferin-H conversion, luminescence; stronger effect = higher value; factor 1 = untreated enzyme, 0 = blocked | activation factor at 5 µM | 96,000 tested, 1.4% active;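 active = activation factor of 2 or more for CYP2C9 at a 5 µM dose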
Target sequence (P11712 whole entry, looked up): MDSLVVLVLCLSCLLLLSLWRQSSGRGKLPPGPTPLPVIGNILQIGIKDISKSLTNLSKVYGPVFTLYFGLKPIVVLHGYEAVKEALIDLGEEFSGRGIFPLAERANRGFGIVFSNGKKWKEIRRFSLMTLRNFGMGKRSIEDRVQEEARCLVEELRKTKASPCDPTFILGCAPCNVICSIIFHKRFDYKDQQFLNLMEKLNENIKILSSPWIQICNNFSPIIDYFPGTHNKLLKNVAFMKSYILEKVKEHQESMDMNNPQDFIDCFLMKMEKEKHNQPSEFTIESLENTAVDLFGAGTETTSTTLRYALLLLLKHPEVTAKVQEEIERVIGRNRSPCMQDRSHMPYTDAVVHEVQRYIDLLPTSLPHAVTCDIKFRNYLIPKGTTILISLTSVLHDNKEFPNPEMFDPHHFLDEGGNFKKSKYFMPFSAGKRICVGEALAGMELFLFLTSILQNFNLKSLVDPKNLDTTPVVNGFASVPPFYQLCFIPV
CYP2C9 inhib: inhibitors of human CYP2C9; CYP2C9 Supersomes, luciferin-H conversion, luminescence; inhibition, % at 5 µM; 96,000 tested, 20% active; AID 777;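 active = blocking of liver enzyme CYP2C9 beyond about 50% at 5 µM, limit read from the data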
CYP2C19 activ: increases human CYP2C19 enzyme activity. P33261. recombinant CYP2C19, luciferin-H EGE luminescence; stronger effect = higher value; 0 = fully inhibited enzyme, 1 = untreated enzyme. activation factor at 5 µM. 96,000 tested, under 10 active. AID 1025;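 active = activation factor of at least 2 at 5 µM in the primary screen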
Large screens that a line does not name were inactive.

Cc1ccc2c(c1)N(CC(=O)c1cccc(Cl)c1)C(=O)C(C)O2 (centres undefined)	none
CNc1nc(SC)nc2ccsc12	CYP2C9 activ 2.3
Cc1nc2ncnn2c(C)c1CCC(=O)N1CC(C)CC(C)C1 (centres undefined)	none
Cc1cc(C(=O)OCC(=O)Nc2cc(C)on2)c2ccccc2n1	CYP2C19 inh 56
O=C(CCS(=O)(=O)c1cccc2nsnc12)NCc1ccccc1Cl	none
O=C(Nc1ccc2oc(-c3ccccc3F)nc2c1)c1ccc2c(c1)OCCO2	PTK2B oligo ant -3.14, CYP2C9 inhib 51.3
COc1cc(C2C(C#N)=C(N)OC3=C2C(=O)CC(C)(C)C3)ccc1OC(=O)N1CCOCC1 (centres undefined)	CYP2C9 inhib 54
Cc1ccc(NS(C)(=O)=O)c(C(=O)c2ccccc2)c1	CYP2C19 inh 69.9
Cc1cc(C)cc(N2CCCn3c2nc2c3c(=O)n(CC(=O)OCc3ccccc3)c(=O)n2C)c1	none
[O-][n+]1onc2c3cc(-c4ccccc4)nnc3ccc21	none
CC(C)OC(=O)/C(=C\c1ccc2c(c1)c1ccccc1n2C)NC(=O)c1ccccc1	CYP2C9 inhib 76
Cn1c(NC(=O)c2ccc(Br)o2)cc(=O)n(C)c1=O	none
CCc1ccc(OCC(=O)NCCOc2ccccc2)cc1	Cav3 T inh -4.4, CYP2C9 inhib 50
CCOc1ccc(S(=O)(=O)NCc2ccco2)cc1	none
Cc1ccc(C(=O)NNC(=O)C2CCN(Cc3ccccc3)CC2)cc1	none (no result: Cav3 T inh)
CCOC(=O)n1c(SCC(N)=O)nc2ccccc21	none
CN(C)CC(=O)Nc1cc(C(F)(F)F)ccc1Cl	CYP2C9 activ 2.2
CCCc1cc(=O)[nH]c(SC(CC)C(=O)Nc2ccccc2C#N)n1 (centres undefined)	none
N#C/C(=C(/O)COC(=O)CCCNC(=O)c1ccc(Cl)cc1)c1nc2ccccc2[nH]1	CYP2C19 inh 52, CYP2C9 inhib 76
O=S(=O)(Cc1ccccc1)N1CCc2ccccc21	CYP2C19 inh 68.9 (no result: PTK2B oligo ant)
O=C(Nc1ccccc1OC(F)F)c1ccccc1	none
Cc1nn(-c2ccccc2)c(Cl)c1C(=O)Nc1nnc(C2CCCCC2)s1	Cav3 T inh -4.4
Cc1occc1-c1nnc(SCC(=O)c2c[nH]c3ccccc23)n1C	CYP2C19 inh 98, CYP2C9 inhib 54
Cc1cccc(-c2nc(CS(=O)CC(=O)N3CCN(C)CC3)c(C)o2)c1 (centres undefined)	none (no result: PTK2B oligo ant)
CCOC(=O)N1CCC(NC(=O)c2csc3c2CCCC3)CC1	none (no result: PTK2B oligo ant)
CCOc1ccc(-n2c(SCC(=O)Nc3ccc(OC)cc3)nc3c(c2=O)SCC3)cc1	none (no result: Cav3 T inh)
Cc1cc2c(c(=O)o1)C(CC(C)C)C(C#N)=C(N)O2 (centres undefined)	CYP2C9 inhib 63
CCOc1nc(CC)nc(NC(=O)NS(=O)(=O)c2ccccc2Cl)n1	none
O=S(=O)(N1CCOCC1)n1c(Cc2ccccc2)nc2ccccc21	CYP2C19 inh 75.0
C[C@H](c1ccccc1)n1nnc(COCc2ccccc2)c1C#CCOCc1ccccc1	none (no result: CYP2C19 inh, PTK2B oligo ant, CYP2C9 activ, CYP2C9 inhib, CYP2C19 activ)
COCCCn1c(SCC(=O)Nc2cccc(C)n2)nnc1-c1ccco1	none
O=C(CSc1nc2ccccc2[nH]1)N1CCN(c2ccccc2)CC1	none
c1ccc(-c2nn3nnnc3c3ccccc23)cc1	CYP2C19 inh 51.5
CCCCCC(=O)N1CCCC(c2nc(-c3ccc(OC)cc3)no2)C1 (centres undefined)	CYP2C19 inh 64, CYP2C9 inhib 67
Cc1cccc(Cn2cnc3ccccc32)c1	CYP2C19 inh 84, CYP2C9 inhib 53
CC(C)OC(=O)CSc1nnc(CNc2nc(-c3ccccc3)cs2)n1C	none
Cc1onc(-c2c(Cl)cccc2Cl)c1C(=O)N1C=CC(C(F)(F)F)=NCC1	CYP2C19 inh 59
C#CCOCCOCCOCCNc1nc(N2CCN(C(=O)[C@H]([C@@H](C)O)n3cc(CCCCN)nn3)CC2)nc(N2CCN(C(=O)[C@H](Cc3ccc(O)cc3)n3cc(CCO)nn3)CC2)n1	none (no result: CYP2C19 inh, PTK2B oligo ant, CYP2C9 activ, CYP2C9 inhib, CYP2C19 activ)
COc1ccc(C(=O)n2c(-c3ccco3)nc3ccccc32)cc1	CYP2C19 inh 54.2, CYP2C9 inhib 61.0
